# Results filed as inconclusive are left out. Unmarked numbers belong to inactive results. Activity calls are given as the source filed them. The call rests on the fitted dose curve; in most records, active means well fitted inhibition curve with a large enough effect; inconclusive means small, poorly fitted or top-dose-only effect; inactive means no such curve, though single readings can be large or run the other way.
# Target: Cytochrome P450 2C9 (Homo sapiens) (UniProt P11712)
# Assay: qHTS for inhibitors of CYP2C9 against the NCATS DSHEA and TCM libraries (AID 1919973);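 on activity change, negative = inhibition: luminogenic pro-luciferin CYP2C9 substrate turned into luciferin with NADPH regeneration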
# Details: recombinant CYP2C9 enzyme activity, luminescence; series mostly up to 34.1 µM; activity change, negative = inhibition: at the top concentration
# Description: Assay Development and Screening Technology Laboratory (ADST)
# National Center for Advancing Translational Sciences (NCATS), Rockville, MD
# National Institute of Health (NIH), Bethesda, Maryland
# Dietary Supplements and Natural Products have minor oversight of their safety and efficacy. We assembled a collection of Dietary Supplements and Natural Products (DSNP) as well as Traditional Chinese Medicinal (TCM) Plant extracts, which were screened against an in vitro panel of assays, including a liver cytochrome p450 enzyme panel, CAR/PXR signaling pathways, and P-gp transporter assays, to assess their activity. This pipeline facilitated the interrogation of Natural Product-Drug Interaction (NaPDI) through prominent metabolizing pathways. In addition, we compared the activity profiles of the DSNP/TCM substances with those of an approved drug collection. Many of the approved drugs have well-annotated mechanisms of action (MOA) while the MOAs for most of the DSNP and TCM samples remain unknown. Based on the premise that compounds with similar activity profiles tend to share similar targets or MOA, we clustered the library activity profiles to identify overlap with the NCATS Pharmaceutical Collection to predict the MOAs of the DSNP/TCM substances. Overall, we highlight four significant bioactivity profiles (measured by p-values) as examples of this prediction. To assess broad cytotoxicity, we employed screening against a HepG2 cell line. In addition, transporter-mediated drug interactions are utilized in the characterization of DDIs using a P-glycoprotein (P-gp) assays. To profile potential P-gp activity, a differential cell viability was measured against two cell lines: a parental KB-3-1 human cervical adenocarcinoma cell line and the drug-resistant subline KB-8-5-11 that overexpresses P-gp.
# To this end, we profiled both collections for potential CAR and/or PXR activity, employing a previously published 1536-well qHTS assay.
# [1] Lee TD, et al. A High-Throughput Screen of a Library of Therapeutics Identifies Cytotoxic Substrates of P-glycoprotein. Mol Pharmacol. Nov 2019;96(5):629-640. doi:10.1124/mol.119.115964
# PROTOCOL TABLE (as described by Inglese J, Shamu CE and Guy RK. 2007)
# SEQUENCE No. (e.g., 1, 2, 3, etc.); […] (e.g., Cells, Incubation, Reagent, etc.); VALUE; DESCRIPTION.
# 1; Reagent; 2 uL; cytochrome P450 enzyme and luciferin substrate or buffer only, white solid-bottom Greiner plate.
# 2; Compounds and control; 16 nL; Kalypsis pintool (Wako USA) equipped with a 1536-well pin head to transfer to the assay plates.
# 3; Incubation; 15 min; room temperature.
# 4; Reagent; 2 uL; nicotinamide adenine dinucleotide phosphate (NADPH).
# 5; Incubation; 30 - 45 min; room temperature in the dark.
# 6; Reagent; 4 uL; P450-Glo assay detection reagent.
# 7; Centrifuge; 1000 RPM; 15 seconds.
# 8; Incubation; 30 min; room temperature.
# 9; Read; Luminescence; ViewLux plate reader.
# NOTES (numbers refer to Sequence numbers above)
# 1. A 2 uL mixture of corresponding enzymes and luciferin substrate (final concentrations CYP enzyme-specific and pro-luciferin substrate-specific) or minus-enzyme (assay buffer conditions supplied by the manufacturer for respective enzyme isoform; typically, 100 mM KPO4) and luciferin substrate were dispensed using a BioRAPTR FRD (Beckman Coulter, Brea, CA) into columns of a 1536-well white solid-bottom medium binding plate (Greiner Bio-One, Monroe, NC). Five isoforms of cytochrome P450 were used (CYP1A2, CYP2C9, CYP2C19, CYP2D6, and CYP3A4).
# 2. Substances (final concentrations of most substances ranged from 19.5 nM to 39.8 uM) and controls (CYP-specific) were transferred (16 nL) via pintool (Wako Automation, Richmond, VA). Intraplate controls furafylline (CYP1A2), sulfaphenazole (CYP2C9), ketoconazole (CYP2C19), quinidine (CYP2D6), and ketoconazole (CYP3A4) were used correspondingly.
# 3. Assay plates were incubated at room temperature for 15 min.
# 4-5. […]
# On the % scale 0 is the no-effect control and ±100 the full control effect; potency means the concentration at half of the fitted maximal effect.
# Sequence of Cytochrome P450 2C9 (Homo sapiens) (P11712 whole entry, looked up): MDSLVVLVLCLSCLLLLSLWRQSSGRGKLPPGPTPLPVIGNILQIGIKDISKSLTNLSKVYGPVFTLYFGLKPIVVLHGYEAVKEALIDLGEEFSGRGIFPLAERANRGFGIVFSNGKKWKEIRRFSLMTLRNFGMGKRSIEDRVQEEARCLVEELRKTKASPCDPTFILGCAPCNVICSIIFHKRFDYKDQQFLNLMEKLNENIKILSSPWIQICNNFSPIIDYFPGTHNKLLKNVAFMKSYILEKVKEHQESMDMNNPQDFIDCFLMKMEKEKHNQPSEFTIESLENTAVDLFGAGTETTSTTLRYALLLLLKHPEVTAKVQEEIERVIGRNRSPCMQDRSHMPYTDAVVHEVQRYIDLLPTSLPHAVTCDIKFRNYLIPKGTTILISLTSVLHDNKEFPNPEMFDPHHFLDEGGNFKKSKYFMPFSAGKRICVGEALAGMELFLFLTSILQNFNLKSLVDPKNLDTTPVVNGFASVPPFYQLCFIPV
SMILES,"activity change, negative = inhibition",Potency
COc1ccc(/C=C/c2cc(OC)cc(=O)o2)cc1,78.8%,
CC(C)=CCC[C@](C)(O[C@@H]1O[C@H](CO)[C@@H](O)[C@H](O)[C@H]1O)[C@H]1CC[C@]2(C)[C@@H]1[C@H](O)C[C@@H]1[C@@]3(C)CC[C@H](O)C(C)(C)[C@@H]3[C@@H](O[C@@H]3O[C@H](CO)[C@@H](O)[C@H](O)[C@H]3O[C@@H]3O[C@@H](C)[C@H](O)[C@@H](O)[C@H]3O)C[C@]12C,10.6%,
CCCCC/C=C/C/C=C/CCCCCCCC(=O)O,,12.6 µM (active)
CC(C)=CCC[C@](C)(O[C@@H]1O[C@H](CO)[C@@H](O)[C@H](O)[C@H]1O)[C@H]1CC[C@]2(C)[C@@H]1[C@H](O)C[C@@H]1[C@@]3(C)CC[C@H](O[C@@H]4O[C@H](CO)[C@@H](O)[C@H](O)[C@H]4O[C@@H]4O[C@H](CO)[C@@H](O)[C@H](O)[C@H]4O)C(C)(C)[C@@H]3CC[C@]12C,5.22%,
CC(C)=CCC[C@](C)(O[C@@H]1O[C@H](CO)[C@@H](O)[C@H](O)[C@H]1O)[C@H]1CC[C@]2(C)[C@@H]1[C@H](O)C[C@@H]1[C@@]3(C)CC[C@H](O)C(C)(C)[C@@H]3[C@@H](O[C@@H]3O[C@H](CO)[C@@H](O)[C@H](O)[C@H]3O)C[C@]12C,3.57%,
C=CC(C)(CCC=C(C)C)OC(C)=O (stereo not given),3.38% [at 58.3 µM],
CC(=O)O[C@@H]1CC[C@@]2(C)[C@@H](CC[C@]3(C)[C@@H]2C(=O)C=C2[C@@H]4[C@@H](C)[C@H](C)CC[C@]4(C)CC[C@]23C)[C@@]1(C)C(=O)O,,14.1 µM (active)
CC1(C)CC[C@]2(C(=O)O)CC[C@]3(C)C(=CCC4[C@@]5(C)CC[C@@H](O)C(C)(C)C5CC[C@]43C)C2C1 (stereo not given in full),5.84%,
CC(C)=CCC[C@](C)(OC1OC(COC2OCC(O)C(O)C2O)C(O)C(O)C1O)[C@H]1CC[C@]2(C)[C@@H]1[C@H](O)C[C@@H]1[C@@]3(C)CC[C@H](OC4OC(CO)C(O)C(O)C4OC4OC(CO)C(O)C(O)C4O)C(C)(C)[C@@H]3CC[C@]12C (stereo not given in full),7.19%,
CC1=CCC(O)(C(C)C)CC1 (stereo not given),2.7% [at 58.3 µM],
CC(C)c1ccc(C=O)cc1,11.2% [at 58.3 µM],
O=C(/C=C/c1ccc(O)c(O)c1)O[C@@H]1CC(C(=O)O)=C[C@@H](O)[C@H]1O,-5.75%,
CCCCC/C=C/C(=O)CCc1ccc(O)c(OC)c1,1.41%,
CC(C)[C@H](C)CC[C@@H](C)[C@H]1CC[C@H]2[C@@H]3CC=C4C[C@@H](O)CC[C@]4(C)[C@H]3CC[C@]12C,-0.447%,
OCCc1ccc(O)cc1,4.92% [at 58.3 µM],
C=C1CC[C@H](O)C/C1=C\C=C1/CCC[C@]2(C)[C@@H]([C@H](C)CC[C@H](C)C(C)C)CC[C@@H]12,,10 µM (active)
C=C(C)C(CC=C(C)C)CC12CC(CC=C(C)C)C(C)(C)C(CC=C(C)C)(C(=O)/C(=C(\O)c3ccc(O)c(O)c3)C1=O)C2=O (stereo not given),,15.8 µM (active)
CN(CC(=O)O)C(=N)N,20.8% [at 104 µM],
C=C(C)C1CC=C(C)C(O)C1 (stereo not given),-5.09%,
CC(=O)OC/C=C/c1ccccc1,-3% [at 58.3 µM],

SMILES,"activity change, negative = inhibition",Potency
CC(=O)OC1CC2CCC1(C)C2(C)C (stereo not given),20.1%,
O=C(O[C@@H]1Cc2c(O)cc(O)cc2O[C@@H]1c1ccc(O)c(O)c1)c1cc(O)c(O)c(O)c1,,12.6 µM (active)
CCCCCC(=O)CC,22.8% [at 104 µM],
COc1cc(-c2oc3cc(O)cc(O)c3c(=O)c2O)ccc1O,,4.47 µM (active)
O=C(/C=C/c1ccc(O)c(O)c1)O[C@H]1[C@H](O)C[C@](O)(C(=O)O)C[C@H]1OC(=O)/C=C/c1ccc(O)c(O)c1,,15.8 µM (active)
CC[C@H](CC[C@@H](C)[C@H]1CCC2C3CCC4C[C@@H](O)CC[C@]4(C)C3CC[C@@]21C)C(C)C (stereo not given in full),14.5%,
CCCCCCCCCCCCCCCCCCCCCC(=O)O,-0.631%,
OCC1=C[C@@H](O)[C@@H]2C=CO[C@@H](OC3O[C@H](CO)[C@@H](O)[C@H](O)[C@H]3O)[C@H]12 (stereo not given in full),3.89%,
Cc1ccc(C(C)C)cc1,18.7% [at 58.3 µM],
C=CC(=C)CCC=C(C)C,7.66%,
COc1cc(/C=C/c2ccccc2)oc(=O)c1,5.05%,
CC(C)(O)[C@@H]1CC[C@](C)([C@@H]2[C@H](O)C[C@]3(C)C4C[C@@H](O[C@H]5O[C@@H](CO)[C@H](O)[C@@H](O)[C@@H]5O)C5C(C)(C)[C@H](O[C@H]6OC[C@H](O)[C@@H](O)[C@@H]6O)CC[C@]56CC46CC[C@@]23C)O1 (stereo not given in full),7.13%,
CCCCCCCCCCCCCCCCCCCCCCCCCCCCCCO,4.8% [at 4.27 µM],
CC1(C)C2CCC1(C)C(O)C2 (stereo not given),7.92%,
CC12CC3(O)OC(O1)C1(COC(=O)c4ccc(O)cc4)C3CC21OC1OC(CO)C(O)C(O)C1O (stereo not given),-0.428%,
C=C1CC[C@H]2C[C@@H]1C2(C)C,0.941% [at 58.3 µM],
COc1ccc(C(=O)O)cc1,7.34% [at 58.3 µM],
C=C1C[C@@]23CC[C@H]4[C@@](C)(CCC[C@@]4(C)C(=O)O[C@@H]4O[C@H](CO)[C@@H](O)[C@H](O)[C@H]4O[C@@H]4O[C@H](CO)[C@@H](O)[C@H](O)[C@H]4O)[C@@H]2CC[C@]1(O[C@@H]1O[C@H](CO)[C@@H](O)[C@H](O)[C@H]1O[C@@H]1O[C@H](CO)[C@@H](O)[C@H](O)[C@H]1O)C3,1.02%,
COc1ccccc1/C=C/C=O,56.8% [at 58.3 µM],
O=C(O)c1ccccc1,11.8%,
